Screening data from PubChem BioAssay.
The list is not random: actives were taken first. Their share in the collection is about 5.5%.
uPA surface inh: qHTS for Inhibitors of Cell Surface uPA Generation | 0.31% of 330,000 active | AID 540303, 2011 | cell surface uPA generation assay, qHTS | Potency, µM (titrated, usually from 38.3 µM), without a hit: at the top dose activity change, negative = inhibition, actives largely listed as inhibitors; active means well fitted inhibition curve with a large enough effect; inconclusive means small, poorly fitted or top-dose-only effect; inactive means no such curve, though single readings can be large or run the other way; tested in mouse RAW 264.7 cells; further: on the % scale 0 is the no-effect control and ±100 the full control effect; nearly all actives have a fitted effect of over 55% in size
BCR signal inh: qHTS Assay to Find Inhibitors of Chronic Active B-Cell Receptor Signaling; ABC-DLBCL IkBa-CBG/CBR reporter, luminescence ratio, 4 h; Potency, µM (doses to about 46.1 µM), without a hit: at the highest dose activity change, negative = inhibition, usual class: inhibitors; 0.05% of 340,000 active; active means well fitted inhibition curve with a large enough effect in the signal ratio, with a control signal flat, not every such curve was filed as active; inconclusive means small, poorly fitted or top-dose-only effect, or effect the other way, or a change in a side signal; the % refers to the signal ratio;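 further: plate controls were basal doxycycline-induced cells for no effect and cells given 10 µM MG132 for full effect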
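Concentration-response series (up to 46 uM) were applied to TMD8 dual-reporter cells for 4 h at 37C with doxycycline. Green/red ratio, after filter-overlap correction, defined %Activity; red signal alone was normalised to basal cells and zero luminescence.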
VP16 counter: VP16 counterscreen qHTS for inhibitors of ROR gamma transcriptional activity; Drosophila S2 Gal4-VP16 UAS-luciferase, luminescence, 20 h; 3.5% of 310,000 active; Potency, µM (top dose mostly 53.6 µM), for inactives: at the highest dose activity, negative = inhibition, most hits filed as inhibitors; AID 2546, 2010;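 further: Gal4-VP16 expression switched on by copper sulfate through the metallothionein promoter; on the % scale 0 is the no-effect control and ±100 the full control effect; nearly all actives have a fitted effect of over 50% in size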
RORgamma inh: qHTS for inhibitors of ROR gamma transcriptional activity | Nuclear receptor ROR-gamma (Mus musculus), P51450 | Drosophila S2 Gal4-RORgamma UAS-luciferase reporter, 20 h | Potency, µM (top dose mostly 53.6 µM), for the others: top-dose activity change, negative = inhibition, actives largely listed as inhibitors | 5.4% of 310,000 active | AID 2551, 2010; further: on the % scale 0 is the no-effect control and ±100 the full control effect; nearly all actives have a fitted effect of over 60% in size
Target sequence (P51450 whole entry, looked up, the tested form may be a part): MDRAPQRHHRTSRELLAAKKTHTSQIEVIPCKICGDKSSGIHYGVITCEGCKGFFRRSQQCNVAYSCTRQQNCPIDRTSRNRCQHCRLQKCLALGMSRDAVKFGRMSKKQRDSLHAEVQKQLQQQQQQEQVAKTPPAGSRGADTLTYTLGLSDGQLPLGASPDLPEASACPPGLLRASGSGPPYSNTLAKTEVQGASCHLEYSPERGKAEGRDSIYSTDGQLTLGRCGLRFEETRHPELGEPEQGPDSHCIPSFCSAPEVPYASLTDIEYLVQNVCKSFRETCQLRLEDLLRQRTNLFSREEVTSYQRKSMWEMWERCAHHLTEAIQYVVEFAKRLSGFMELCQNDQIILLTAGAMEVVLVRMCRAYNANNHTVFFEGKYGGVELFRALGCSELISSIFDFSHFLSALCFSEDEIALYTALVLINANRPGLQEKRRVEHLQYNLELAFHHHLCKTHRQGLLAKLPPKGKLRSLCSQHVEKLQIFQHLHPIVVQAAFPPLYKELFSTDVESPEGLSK
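Luminescence from a UAS-regulated Photinus luciferase reporter in stably transfected Drosophila Schneider cells is measured; decreased signal marks ROR gamma inhibition. Fusion expression is induced by 700 uM copper sulfate for 20 hr.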
Mito fusion yeast: qHTS Assay for Small Molecule Inhibitors of Mitochondrial Division or Activators of Mitochondrial Fusion; S. cerevisiae fusion-defective mutant growth rescue, CellTiterGlo 48 h; Potency, µM (doses to about 46.1 µM), for inactives: at the highest dose growth rescue (activation), actives largely listed as activators; 0.23% of 320,000 active; further: % of control where 0% means no effect; nearly all actives have a fitted effect of over 45% in size
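Yeast fusion mutant, YPEG (non-fermentable carbon), compound, 48 h at 37C non-permissive; CellTiterGlo added, 10 min RT, luminescence read. Rescued growth = division inhibition.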
Integrin act MD: qHTS for Activators of Integrin-Mediated Alleviation for Muscular Dystrophy; alpha7betagal myoblasts, beta-gal FDG fluorescence, 48 h; Potency, µM (doses to about 38.3 µM), inactives show top-dose activation, usual class: activators; AID 624291, 2012; 0.064% of 350,000 active;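 further: 100% = response of the positive control SU9516; nearly all actives have a fitted effect of over 60% in size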
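Alpha7betagal+/- myoblasts (passage 13) were plated 16-24 hr, then exposed to compounds (1:260 dilution of DMSO stock) for 48 hours at 37C. After MPER lysis, β-galactosidase reporter activity was read as FDG fluorescence (ex 480/em 540) after 30 minutes.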
The depositor's hits bear a star; ? = inconclusive; / = no result given; [ ] = dose if it differs, or a comment. Unless noted, the call rests on the fitted dose curve; in most records, active means well fitted curve in the direction sought with a large enough effect; inconclusive means small, poorly fitted or top-dose-only effect, or another doubt; inactive means no such curve, though single readings can be large; an effect the other way counts as inactive or inconclusive. Potency means the concentration at half of the fitted maximal effect.

SMILES | uPA surface inh | BCR signal inh | VP16 counter | RORgamma inh | Mito fusion yeast | Integrin act MD
COc1ccc2cc(C#N)c(=O)oc2c1 | / | / | -6.0% | 7.1% | / | /
Cc1ccc(OCC(O)Cn2c3ccccc3c3ccccc32)cc1 (stereo not given) | -7.1% | 12.9% | -22.3% | 11.3% | -26.1% | -23.0%
CCOC(=O)C1=C(C)N(C)C(=S)NC1c1ccccc1 (stereo not given) | 0.1% | 11.0% | 8.91µM* | 6.31µM* | -11.0% | 1.2%
O=C1C2C3C=CC(CNS(=O)(=O)c4ccccc4[N+](=O)[O-])(O3)C2C(=O)N1c1ccccc1 (stereo not given) | 4.0% | 0.1% | 11.2µM* | ? | -3.4% | -4.5%
CCCN1CN(Cc2ccccc2)CNC1=S | -1.3% | 4.7% | 7.08µM* | 6.31µM* | -6.4% | 8.1%
COc1cccc(NC(=S)N2CCC(Cc3ccccc3)CC2)c1 | -9.4% | -0.2% | 17.8µM* | 7.08µM* | -3.9% | -50.0%
Cc1cccc(C2c3[nH]c4ccccc4c3CCN2C(=O)c2cc(CC(C)C)nc(C)n2)n1 (stereo not given) | 1.2% | ? | -0.9% | 36.2% | 11.0% | 5.0%
Cc1ccccc1NC(=S)N(CCN1CCOCC1)Cc1ccccc1F | 5.2% | -0.8% | -24.8% | 14.1µM* | 0.8% | -12.2%
COCC1CCN(C(=O)c2cc(COc3ccc4ncccc4c3)on2)CC1 | -0.6% | 10.9% | 6.31µM* | ? | -2.5% | -21.2%
Cn1c(C(=O)NCCCN2CCN(c3ccccc3F)CC2)cc2c(=O)[nH]c3ccccc3c21 | 1.2% | 0.2% | -20.6% | 15.2% | 0.3% | -15.3%
C=CCn1c(-c2sccc2C)n[nH]c1=S | -3.5% | -0.4% | ? | 10µM* | -5.7% | -11.9%
CCc1nc(N(CC)CC)c2oc3ccccc3c2n1 | -5.6% | -0.4% | ? | 14.1µM* | 7.3% | -28.7%
Cc1cccn2c(/C=N/OCc3cccc(F)c3)c(-c3ccc(Cl)cc3)nc12 | 1.3% | -2.0% | -5.9% | 2.24µM* | -0.7% | -16.6%
Cc1cccc(/C=N/n2c(-c3ccccc3)n[nH]c2=S)c1O | 2.6% | 6.2% | ? | -38.2% | -3.2% | 0.2%
CCCn1c(=O)c(C(=O)NNC(=O)c2ccc(Cl)cc2Cl)c(O)c2ccccc21 | -0.6% | -7.4% | -15.1% | -42.6% | 4.4% | -14.8%
O=C(/C=C/c1ccc(F)cc1)Nc1ccc(S(=O)(=O)N2CCOCC2)cc1 | -2.0% | 1.3% | 0.9% | -1.3% | -1.8% | -13.9%
Cc1cccc(N=Nc2c(C)nn(-c3ccccc3)c2N)c1C | -1.9% | ? | ? | 2.51µM* | -8.3% | -37.2%
NC(=O)C1=CN(C2OC(COP(=O)(O)OP(=O)(O)OC[C@H]3O[C@@H](n4cnc5c(N)ncnc54)[C@H](OP(=O)(O)O)[C@@H]3O)C(O)C2O)C=CC1 (stereo not given in full) | / | / | / | / | -0.5% | /
COc1cc(/C=C/c2nc3ccc([N+](=O)[O-])cc3s2)ccc1OCC(=O)O | / | 7.8% | -2.9% | 6.1% | -2.7% | /
CCCCOc1ccc(CSCCNC(=S)Nc2ccccc2)cc1 | -8.5% | ? | 4.47µM* | 4.47µM* | 7.6% | -29.5%
O=C(CN1CCOCC1)NNC(=O)c1ccc(Cl)cc1 | 2.9% | ? | / | / | / | -1.1%
Cc1cc(Cn2nnc3ccccc32)c(O)c(C(C)(C)C)c1 | -16.8% | -2.1% | / | / | ? | -1.7%
C/C(=N\NC(=O)c1ccc(O)cc1)c1ccc(N2CCOCC2)cc1 | -0.9% | ? | ? | 1.78µM* | -0.2% | -7.6%
CN(C)S(=O)(=O)c1ccc(C(=O)Nc2nnc(-c3cccs3)o2)cc1 | ? | 2.7% | 1.26µM* | 0.631µM* | 8.8% | -24.7%
COc1cc(O)c(C(CC(=O)N2CCOCC2)c2ccc(N(C)C)cc2)c(OC)c1 (stereo not given) | 25.4% | 1.3% | -6.7% | -36.8% | ? | -16.4%
SMILES | uPA surface inh | BCR signal inh | VP16 counter | RORgamma inh | Mito fusion yeast | Integrin act MD
Cc1ccc(NC(=S)c2ccncc2)cc1 | -6.4% | 5.6% | -12.5% | -10.8% | -17.9% | 29.4%
C=C1C[C@@]23C[C@@]1(O)CCC2[C@@]12C=CC(O)[C@](C)(C(=O)O1)C2C3C(=O)O (stereo not given in full) | / | / | -5.0% | -16.9% | / | /
O=C(CC1Sc2ncnn2C1=O)Nc1ccc(Br)cc1 (stereo not given) | ? | -0.2% | 25.1µM* | ? | 5.5% | -9.5%
O=C(CSc1ncnc2scc(-c3ccccc3)c12)N1CCN(Cc2ccc3c(c2)OCO3)CC1 | 0.6% | -16.2% | ? | 22.4µM* | 18.7% | 10.6%
O=C(CSc1nnc(C2CC2)n1CC1CCCO1)Nc1cccc(Cl)c1 (stereo not given) | -0.8% | ? | 7.1% | 0.3% | 0.5% | -17.8%
CC(CSc1n[nH]c(=S)s1)c1ccccc1 (stereo not given) | 2.3% | / | / | / | / | 20.5%
CCN(CC)CCC(c1ccc(OC)cc1)c1c(OC)cc(OC)c2c(C)cc(=O)oc12 (stereo not given) | / | / | -15.8% | -17.4% | / | /
CC(C)(C)CNc1nc(C#N)nc(Nc2ccccc2)n1 | / | / | -6.1% | / | / | /
CCCn1c(N)c(C(=O)CSc2nnc(C3CC3)n2C2CC2)c(=O)[nH]c1=O | 3.4% | ? | / | / | / | 23.4%
COc1ccc2nc(NC(=O)c3cccs3)sc2c1 | -3.3% | ? | ? | 10µM* | 3.9% | 24.6%
Cc1sc(N/N=C/c2cc([N+](=O)[O-])ccc2O)nc1-c1ccccc1 | 6.6% | 3.4% | 0.708µM* | 0.282µM* | 6.5% | 0.0%
C=CCOc1c(Br)cc(CNn2c(C)n[nH]c2=S)cc1OCC | -6.4% | -19.9% | ? | ? | -9.8% | 15.5%
O=C(COC(=O)c1cc[n+]([O-])cc1)Nc1ccc(Cl)cc1C(F)(F)F | -8.2% | -9.8% | / | / | 2.3% | 0.8%
CCCCCCNc1nc(-c2ccc(OC)cc2)c(CCC(=O)O)s1 | 1.0% | 13.4% | 15.8µM* | ? | -6.2% | 7.0%
